Cav32 inh: Cav3.2 calcium influx blockers – cell-based, Fluo-4 calcium fluorescence, FDSS, MLSMR library, primary screen; 100,000 tested, 4% active; AID 449739, 2010; Cav3.2-expressing cells; hits give low values; Voltage-dependent T-type calcium channel subunit alpha-1H (Homo sapiens), O95180; B-score at 10 µM;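 active = single-dose well whose peak fluorescence ratio is a statistical outlier from its plate by either plate-standardised score or position-corrected B-score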
CYP2C9 activ: human CYP2C9 activators, primary screen, biochemical, luminescence; activation factor at 5 µM; recombinant CYP2C9, luciferin-H conversion; hits give high values; factor 1 = untreated enzyme, 0 = blocked; 96,000 tested, 1.4% active; Cytochrome P450 2C9 (Homo sapiens), P11712;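 active = activation factor of 2 or more for CYP2C9 at a 5 µM dose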;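 note: 0 = sulfaphenazole-blocked wells and 1 = vehicle-only wells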
Target sequence (P11712 whole entry, looked up): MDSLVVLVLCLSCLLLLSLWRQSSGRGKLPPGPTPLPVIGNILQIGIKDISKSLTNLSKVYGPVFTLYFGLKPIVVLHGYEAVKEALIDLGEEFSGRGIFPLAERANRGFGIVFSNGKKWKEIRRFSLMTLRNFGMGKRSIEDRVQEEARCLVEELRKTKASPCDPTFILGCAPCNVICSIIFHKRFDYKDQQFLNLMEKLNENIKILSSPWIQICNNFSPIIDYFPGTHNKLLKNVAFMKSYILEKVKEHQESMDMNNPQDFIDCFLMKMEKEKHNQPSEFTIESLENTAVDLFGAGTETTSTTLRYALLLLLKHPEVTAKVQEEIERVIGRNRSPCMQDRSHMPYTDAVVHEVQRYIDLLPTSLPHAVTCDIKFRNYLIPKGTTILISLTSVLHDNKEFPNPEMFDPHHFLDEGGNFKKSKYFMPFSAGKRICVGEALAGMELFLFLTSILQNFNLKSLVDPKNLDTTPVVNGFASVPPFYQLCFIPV
CYP2C9 inh: blockers of cytochrome P450 2C9 activity – biochemical, luminescence, ADME assay, primary screen | P11712 | CYP2C9 Supersomes, luciferin-H conversion | inhibition, % at 5 µM | 96,000 tested, 20% active | AID 777, 2007;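 active = blocking of liver enzyme CYP2C9 beyond about 50% at 5 µM, limit read from the data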
CYP2C19 act: human CYP2C19 activators, primary screen, biochemical, luminescence. Cytochrome P450 2C19 (Homo sapiens), P33261. recombinant CYP2C19, luciferin-H EGE luminescence; hits give high values; 0 = fully inhibited enzyme, 1 = untreated enzyme. activation factor at 5 µM. 96,000 tested, under 10 active;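 active = activation factor of at least 2 at 5 µM in the primary screen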;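 note: 0 = wells with 2.5 mM tranylcypromine and 1 = vehicle-only wells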
CYP2C19 inh: blockers of cytochrome P450 2C19 activity – biochemical, luminescence, ADME assay, primary screen; P33261; CYP2C19 Supersomes, luciferin-H EGE luminescence, 30 min; inhibition, % at 5 µM; 96,000 tested, 21% active; AID 778, 2007;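 active = CYP2C19 inhibition above a set limit at 5 µM in the primary screen, cut at about 50% in these data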;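 note: plate controls were negative control wells for no effect and 2.5 mM tranylcypromine positive control for full effect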
Pyk2 oligo antag: antagonists of Pyk2 self-association, primary screen, Q293 cells, FERM NanoBiT luminescence, HTS. Protein-tyrosine kinase 2-beta (Homo sapiens), Q14289. hits give low values. z-score (the deposit names both 25 µM and 10 µM). 99,000 tested, 0.83% active;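 active = Z-score of -3 or lower, scaled per plate to the spread of control and sample wells; inactive = z-score above -3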;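 note: negative z-score means lost luminescence so less FERM oligomerization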
* = called active by the depositor; · = not tested or not shown. The list is not random: actives were taken first. Their share in the collection is about 27%.

SMILES	Cav32 inh	CYP2C9 activ	CYP2C9 inh	CYP2C19 act	CYP2C19 inh	Pyk2 oligo antag
CCC(C)n1c(SC(C)C#N)nc2ccccc2c1=O (stereo not drawn)	-1.6	0.3	70*	0.5	48	-1
CCOC(=O)Cn1c(CN2CCOCC2)nc2c1c(=O)n(C)c(=O)n2C	0.059	1.2	-17	1.2	-16	·
O=C(Nc1ccccn1)c1cccc(S(=O)(=O)N2CCOCC2)c1	0.95	0.9	12	0.8	19	-0.75
CC1(C)C(=O)C2(C(=O)NCc3ccccc3)CCC1C2 (stereo not drawn)	1	0.9	8	0.3	70*	0.13
COC(=O)/C(=C/c1c[nH]c2ccccc12)[N+](=O)[O-]	-0.67	1.2	-16	1	-3	0.02
COc1ccc(C(=O)Nc2nc3ccccc3[nH]2)cc1S(=O)(=O)N1CCCC1	0.71	0.9	14	0.9	8	-0.39
CCn1c(SCC(=O)c2ccc3c(c2)OCCO3)nnc1C(C)C	0.28	0.9	11	0.1	94*	0.08
CCCCCCSC1=C(C#N)C(c2ccc(O)cc2)CC(=O)N1 (stereo not drawn)	-3.1	0.3	74*	0.4	63*	-3.3*
CN(CCCNC(=O)C1CCCN(S(=O)(=O)c2cnc[nH]2)C1)c1ccccc1 (stereo not drawn)	0.35	0.2	77*	0.1	89*	·
Cc1ccccc1-n1c(C)cc(/C=N/NC(=O)c2ccncc2)c1C	0.85	0.5	51*	0.8	24	1.1
COC(C[C@@H](O)[C@@H](C)[C@H](O)COCc1ccccc1)OC	0.71	·	·	·	·	·
CC1(C)Cc2cccc(OCC(=O)Nc3cccnc3)c2O1	0.43	0.8	19	0.7	28	0.14
CCOc1ccc(C(=O)/C=C/c2ccccc2C(F)(F)F)cc1	0.06	1.3	-27	0.8	16	-0.71
O=C(CN1CCN(S(=O)(=O)c2ccccc2)CC1)Nc1ccc(Cl)c(Cl)c1	-3.7*	0.8	18	0.2	77*	1.1
COc1cccc2[nH]c3c(N4CCC(C(N)=O)CC4)ncnc3c12	1.5	0.8	18	1	2	0.48
Cc1ccccc1CSc1n[nH]c(NS(=O)(=O)c2ccccc2)n1	-0.49	0.8	18	0.6	36	-1.4
O=C(NC1CC2CCCC(C1)N2S(=O)(=O)c1ccccc1)c1ccccc1 (stereo not drawn)	1.8	0.7	32	0.4	63*	-0.81
O=C1CCCc2ccccc2N1Cc1ccc(Cl)cc1Cl	-3.7	0.1	87*	0.1	94*	-0.35
COc1ccc(NC(=O)C2CCN(C(=O)c3cccs3)CC2)cc1OC	-0.013	1.3	-30	1	-5	0.72
O=S(=O)(/N=C(/c1ccc(Cl)cc1)N1CCOCC1)c1ccc(Cl)cc1	0.46	1	-3	1	0	1.8
CSc1nnc(-c2ccccc2)n1N	-0.036	1.1	-10	1.2	-17	0.14
CCN(CC)S(=O)(=O)c1ccc(NC2c3ccccc3C(=O)N2Cc2ccc3c(c2)OCO3)cc1 (stereo not drawn)	-1.2	0.9	9	0.9	13	·
O=C(CCCc1nc(-c2ccc(Cl)cc2)no1)Nc1cccnc1	0.74	0.3	75*	0.5	52*	0.89
COC(=O)c1[nH]c2ccccc2c1NC(=O)CN1CCN(C/C=C/c2ccccc2)CC1	0.032	0.1	86*	0.3	74*	-0.46
Cc1cccc(C)c1OCC(O)CNS(=O)(=O)c1ccccc1C(=O)N1CCCCC1 (stereo not drawn)	-1.9	·	·	·	·	-0.97
SMILES	Cav32 inh	CYP2C9 activ	CYP2C9 inh	CYP2C19 act	CYP2C19 inh	Pyk2 oligo antag
O=C(NCC1CCCO1)c1c(O)c2c([nH]c1=O)CCCC2 (stereo not drawn)	0.013	0.9	14	0.9	12	0.24
CCCCn1c(SCC(=O)Nc2cccc(OC)c2)nc2ccc(N3CCOCC3)cc2c1=O	-1.4	0	96*	0.2	83*	-0.64
Cc1ccc(C(=O)c2c(NC(=O)c3ccccc3C)sc(C)c2C)cc1	-0.24	0.2	78*	0.7	30	0.43
CCC(CC)c1nnc(NC(=O)c2c(-c3ccccc3)noc2C)s1	-1.6	0.4	58*	0.8	19	·
CCOC(=O)COc1ccc(Br)cc1C1NC(=O)NC(C)=C1C(=O)NCc1ccccc1 (stereo not drawn)	-0.023	0.2	83*	1	0	-0.15
Fc1ccccc1CSc1nc2ncccc2[nH]1	2.3	0.6	36	0.3	66*	-0.5
Cc1csc(SCC(=O)Nc2cc(S(=O)(=O)N3CCCC3)ccc2Cl)n1	-0.58	0.5	54*	0.7	31	-0.1
Cc1nn(-c2ccccc2)c2sc(C(=O)OCc3nnc(-c4ccccc4)o3)cc12	-1.5	0.5	55*	1	2	-0.4
O=c1c2cnn(-c3ccccc3)c2ncn1Cc1cccnc1	1.1	0.8	20	0.6	40	0.79
CC(=O)N1CCCc2cc(S(=O)(=O)CCC(=O)N3CCN(c4cccc(C)c4)C(C)C3)ccc21 (stereo not drawn)	·	0.8	19	0.4	58*	·
O=C1CC(N2CCN(c3ccccc3)CC2)C(=O)N1CCc1ccccc1 (stereo not drawn)	-0.0032	0.9	6	0.9	10	-0.02
COC(=O)c1ccc(CSc2nc3c(cnn3-c3ccccc3)c(=O)[nH]2)o1	-0.88	·	·	·	·	-1.4
CCOC(=O)NC(c1cccc(Cl)c1)C1CCCCCC1=O (stereo not drawn)	0.0078	0.4	56*	0	97*	-1.2
COc1ccc(C(=O)COC(=O)CSCc2c(C)noc2C)cc1OC	0.04	0.7	34	0.4	64*	0.4
OCCN(CCO)Cc1ccc(Br)cc1	0.1	1	0	0.8	19	0.2
CC(SCc1ccccc1)C(=O)N/N=C/c1ccc2c(c1)OCO2 (stereo not drawn)	-6.1*	0.1	92*	0.2	80*	0.74
CCOc1ccc2[nH]c(=O)c(CN(CCO)C(=O)c3ccc(F)cc3)cc2c1	0.57	0.8	23	0.9	6	-0.05
CC(C)C[C@H](NC(=O)c1[nH]cnc1C(=O)N[C@@H](C)C(=O)OC(C)(C)C)C(=O)OC(C)(C)C	0.00045	·	·	·	·	·
O=C(CCc1ccccc1)c1ccc2c(c1)OCCCO2	-0.89	0.8	16	1	-2	-1.1
CCCCNC(=S)NNC(=O)c1csc2ccccc12	0.56	1.7	-71	0.4	62*	0.83
